TNF necrop inh = inhibitors of TNF-alpha induced necroptosis in Jurkat FADD-/- cells; Jurkat FADD-/- TNF necroptosis rescue, ATP luminescence, 24 h; 0 = TNF only, 100 = no-TNF cells; activation (protection from cell death), % at 10 µM; 0.068% of 220,000 active;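 active = activation, meaning protection from cell death, of at least 50% relative to plate controls; inactive = activation below 50%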;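 note: necroptosis triggered by 40 ng/mL TNF-alpha added together with compound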
Hsp70 activator = switches on Hsp70 transcription; HeLa Hsp70 promoter luciferase reporter, luminescence; scaled: vehicle 0, proteasome-inhibitor control 100%; activation, % at 10 µM; 0.04% of 200,000 active; AID 1203;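 active = activation above the mean across all tested compounds plus 3 SD, cutoff set per campaign, cut at about 5.5% in these data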;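 note: 100% = MG132 at 30 µM as the positive control and 0% = DMSO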
zVAD death inh = blocks zVAD induced death of L929 cells | L929 zVAD necroptosis rescue, ATP luminescence, 24 h; with zVAD 60 µM | viability rescue, % at 10 µM | 0.38% of 220,000 active;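 active = activation, scaled between plate controls, above about 75%, limit read from the data; inactive = activation under that limit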;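 note: 0% = zVAD with DMSO and 100% = DMSO alone without zVAD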
HSF1 activator = increases HSF-1 driven luciferase reporter signal; activation, % at 9 µM; NIH3T3-HGL HSF-1 luciferase reporter, MG132, 8 h; 100% = twice DMSO control signal; 1.7% of 300,000 active; AID 504408;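 active = mean replicate activation of at least 50% with a set share of replicates each reaching 50%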;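 note: 0% = median of the neutral control wells and 100% = twice that signal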
zVAD necrop conf = confirmed blocker of zVAD induced death in L929 cells. shares compounds with zVAD death inh. L929 zVAD-induced necroptosis rescue, ATP luminescence, 24 h. activation (protection from necroptosis), % at 10 µM. 16% of 760 active;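 active = mean protection from necroptosis of at least 50% over duplicate tests; inactive = mean protection below 50%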;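 note: 0% = cells with zVAD alone and 100% = vehicle cells without zVAD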
The depositor's hits bear a star; ? = inconclusive; . = not tested or not shown. This is a sample that favours compounds with a hit; in the whole collection about 1.9% have one here.

SMILES | TNF necrop inh | Hsp70 activator | zVAD death inh | HSF1 activator | zVAD necrop conf
Cn1cccc1C(=O)C(=O)Nc1ccc(Cl)cc1 | -1 | 0 | 0 | 36 | .
O=C1CNC(=S)N1CCc1ccc(Cl)cc1 | 21 | . | 83* | 47 | 35
O=C(NCc1ccc(Cl)cc1)C(=O)Nc1nccs1 | 1 | 0 | 1 | 0 | .
COc1ccc(C(=O)Nc2ncc(C)s2)cc1S(=O)(=O)N1CCCC1 | 13 | 0 | 89* | -1 | 2
ClC1=C(Cl)C(Cl)=C(Cl)C1=C/C=C/c1ccccc1 | -29 | . | 112* | -14 | 3
COc1ccc2nc(NCc3ccccc3)[nH]c2c1 | -4 | 0 | 1 | 14 | .
C/C=C/C=C/C(=O)Nc1nccs1 | 11 | 0 | 86* | 36 | 4
N#CC(C#N)=C1C=CC=CN1/C(=C\c1ccco1)C(=O)c1ccc(-c2ccccc2)cc1 | -4 | 4 | 99* | . | 25
O=C(N/N=C/C=C/c1ccco1)c1cccnc1 | 0 | 0 | -1 | -8 | .
O=Cc1ccc2noc(-c3ccc(F)cc3)c2c1 | -6 | 0 | 82* | 4 | 2
COC(=O)c1ccn(Cc2ccccc2Cl)n1 | 100* | 0 | 90* | 11 | 81*
CCOC(=O)C1=C(C)NC2(O)c3ccccc3C(=O)C12O (centres undefined) | -3 | 0 | 0 | 5 | .
CC(C(=O)Nc1nncs1)N1C(=O)C2C3C=CC(C3)C2C1=O (centres undefined) | 1 | 0 | 78* | 3 | 0
Cc1cc(NC(=O)c2ccccc2C)n(-c2cccc(F)c2)n1 | . | . | . | -8 | .
Cc1cc(C)c(-c2csc(NC(=O)C3=COCCO3)n2)c(C)c1 | . | . | . | -6 | .
COc1cc(CNC(C)(C)CO)ccc1OCC(=O)Nc1ccc(Br)cc1 | 2 | 0 | 84* | -12 | 29
CN(C)c1ccc(/C=C2\SC(=S)N(Nc3ncc(C(F)(F)F)cc3Cl)C2=O)cc1 | -4 | 0 | 0 | -5 | .
COc1ccc(NC(=S)NNC(=S)Nc2cccc(C(F)(F)F)c2)cc1 | 0 | . | 77* | 3 | 6
O=C(Cn1nnc(-c2ccc(Cl)cc2)n1)NCCC1=CCCCC1 | -2 | 0 | 1 | 0 | .
Cc1cnc(NC(=O)c2ccco2)s1 | 0 | 0 | 83* | 40 | 10
O=S(=O)(c1ccccc1)c1ncc(C(F)(F)F)cc1Cl | -16 | -1 | -1 | ? | .
CCOc1ccc(CC(=O)C2=C(N3CCOCC3)CC(C)(C)CC2=O)cc1OCC | 0 | 0 | 1 | -13 | .
CCOc1ccccc1NC(=O)CSc1nnnn1-c1ccc(C(=O)OC)cc1 | -3 | 0 | 77* | 10 | 0
N=c1c2c(ncn1Cc1ccco1)Oc1ccc3ccccc3c1C2c1ccccc1 (centres undefined) | -4 | 0 | 1 | -18 | .
O=C(OCn1ncc(Br)c(Br)c1=O)c1ccc(F)cc1 | -24 | 3 | 113* | -95 | 136*
SMILES | TNF necrop inh | Hsp70 activator | zVAD death inh | HSF1 activator | zVAD necrop conf
COc1ccc(C2=CC(c3c(C)nn(-c4ccccc4)c3Cl)n3nnnc3N2)cc1OC (centres undefined) | -10 | 0 | 1 | . | .
COC(=O)/C(=C\C(=O)c1ccccc1)Nc1cccc(C(F)(F)F)c1 | -1 | 0 | 0 | 9 | .
Cc1ccc(NC(=O)C(OC(=O)c2ccc(NC(N)=O)cc2)c2ccccc2)cc1Cl (centres undefined) | 8 | 0 | 85* | 26 | 70*
O=C(Nc1cccc(Cl)c1)N1N=CCC1c1ccccc1 (centres undefined) | 92* | . | 89* | 15 | 85*
CC(C)(C)NC(=O)c1nc2ccccc2s1 | -1 | -1 | 1 | 15 | .
Clc1ccc2[nH]c3c(c2c1)CCc1cn[nH]c1-3 | 90* | 0 | 101* | 46 | 83*
Nc1cc(C(=O)OCC(=O)NC(c2ccccc2)c2ccccc2)ccc1Cl | -1 | 0 | 85* | 7 | 36
O=C(Cn1nnc(-c2ccc(Cl)cc2)n1)NC1CC2CCC1C2 (centres undefined) | 1 | 0 | 83* | 4 | 10
OCCNc1nc(Nc2cc(Cl)ccc2OC2CCCC2)nc(N2CCCC2)n1 | . | . | . | 1 | .
O=C(NC(=S)N(Cc1ccccc1)Cc1ccccc1)c1ccccc1F | -3 | 0 | 0 | -14 | .
Cc1cccc(NC(=O)CCC(=O)N/N=C/c2ccco2)c1 | 1 | 0 | 2 | -2 | .
CC1CC(C)CN(C(=O)CSc2nnc(-c3ccc(F)cc3)o2)C1 (centres undefined) | 1 | 0 | 89* | 0 | 12
Cc1ccc(Sc2nc(C)c([N+](=O)[O-])c(C)c2C#N)cc1 | 6 | . | 0 | 0 | .
CS(=O)(=O)N(CC(=O)NC1CCCC1)C1CCCCC1 | -1 | 0 | -1 | . | .
c1ccc(Nc2nc(N3CCCCC3)nc(N3CCNCC3)n2)cc1 | -2 | 0 | 77* | -17 | 2
Cc1cc(C)cc(-c2nnc(SCC(=O)N3CCN(C(=O)c4ccco4)CC3)o2)c1 | -7 | 0 | 85* | 29 | 24
S=C(c1ccc(-c2ccccc2Cl)o1)N1CCCCC1 | -1 | 0 | 0 | 38 | .
CC(C)(C)NC(=O)Cn1nnc(-c2ccc(Cl)cc2)n1 | 0 | 0 | 84* | 2 | 2
CNC(=O)c1[nH]nc2c1CCc1cc(OC)ccc1-2 | . | . | . | 11 | .
CCCC(=O)Nc1cccc(C(=O)Nc2nccs2)c1 | 13 | 1 | 98* | -1 | 35
Cc1ccc(N(C(=O)c2csnn2)C(C(=O)NC2CCCCC2)c2cccnc2)c(C)c1 (centres undefined) | . | . | . | 15 | .
CCN(CC)CCOc1c(Br)ccc2c1sc1nc3n(c(=O)c12)CCC3 | -6 | 0 | 81* | 11 | 21
COc1cc(/C=N/Nc2ncnc3sc4c(c23)CCC4)ccc1O | 10 | 0 | 82* | -31 | 38
CC(=O)c1c(C)[nH]c(C(=O)OCc2cccc(Cl)c2)c1C | -1 | 0 | 79* | 22 | 8
Cc1cc(C)cc(NC(=O)Nc2ccc(N3CCCCC3)cc2)c1 | 2 | . | 77* | 16 | 34
SMILES | TNF necrop inh | Hsp70 activator | zVAD death inh | HSF1 activator | zVAD necrop conf
Cn1c(=O)n(C)c2cc(NC(=O)CCl)ccc21 | 4 | 0 | 83* | 5 | 25
CC(NC(=O)C(=O)N1CCCCC1)C(c1cccs1)N1CCN(C)CC1 (centres undefined) | . | . | . | 11 | .
COc1cc(/C=N/NC(=O)c2sc(N)c(C#N)c2C)cc(Br)c1O | 5 | 0 | 99* | 9 | 39
Cc1ccc(NC(=O)c2cc(-c3ccc(C)o3)nc3ccccc23)cc1 | 1 | 0 | 0 | 0 | .
Nc1ccc(-n2cnc3cc([N+](=O)[O-])ccc32)cc1 | 0 | 0 | 78* | 20 | 42
Oc1ccccc1N=Cc1ccc[nH]1 | 8 | 0 | 97* | -12 | 7
Cc1cc(NO)c(C(C)C)cc1N=O | -2 | 0 | 78* | -12 | 8
CC(=O)c1ccc(OCC(=O)NC2CCS(=O)(=O)C2)cc1 (centres undefined) | 0 | 0 | 0 | -2 | .

Screening data (PubChem BioAssay)
